# Screening data deposited in PubChem BioAssay by The Scripps Research Institute Molecular Screening Center.
# Shown is part of a subset that was picked to be rich in hits.
# TTR transcr act = activators of transthyretin transcription | SH-SY5Y TTR promoter Gaussia luciferase, luminescence; 100% = recombinant luciferase protein wells | activation, % at 16.7 µM | 92,000 tested, 1.3% active;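 active = activation above the mean of all tested compounds plus 3 SD, cut at about 9.5% in these data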;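 also: cells exposed to compounds for one day before reading; 0% = median of all test compound wells on the plate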
# HuH7 TTR inh = decreases TTR transcription in HuH7 cells in activator counter-screen; shares compounds with TTR transcr act; HuH7 TTR promoter-Gaussia luciferase reporter, luminescence; inhibition, % at 16.7 µM; 1,100 tested, 4% active;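 active = average inhibition above the solvent-only control wells' mean plus 3 SD, cut at about 15% in these data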;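 also: 0% = cells with DMSO only and 100% = cells with inhibitor control FD; inhibitors lower well luminescence so higher value means more inhibition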
# TTR act confirm = human TTR transcription activation, confirmation | activation, % at 16.7 µM | AID 1117280 | 1,100 tested, under 10 active | shares compounds with TTR transcr act | SHSY5Y TTR promoter Gaussia luciferase, luminescence; 100% = purified Lucia enzyme wells, no cells;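 active = mean activation above a set limit taken from the earlier primary screen, cut at about 11% in these data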;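 also: 0% = DMSO-treated cells and 100% = recombinant Lucia luciferase without cells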
# * hit, by the source's call.
SMILES,TTR transcr act,others
CC(C)c1nc2sc3c(=O)[nH]c(=S)[nH]c3c2c2c1CCCC2,0,
CCOC(=O)C1=C[C@@H](CC)N(S(=O)(=O)c2ccc([N+](=O)[O-])cc2)[C@H]1c1ccccc1,48*,HuH7 TTR inh=-4;TTR act confirm=0
COc1ccc(C(=O)Nc2cccc3c2CCCC3)cc1OC,0,
O=C(CCC1CCCC1)N=C1SC2CS(=O)(=O)CC2N1c1ccccc1F (centres undefined),13*,HuH7 TTR inh=-2;TTR act confirm=-1
O=C(CCN=C1NS(=O)(=O)c2ccccc21)Nc1ccc(F)cc1Cl,1,
CCN(c1ccccc1)S(=O)(=O)c1ccc(Cl)nc1,19*,HuH7 TTR inh=-4;TTR act confirm=1
Nc1[nH]c(C(=O)c2ccccc2)c(-c2ccccn2)c1C(=O)c1c[nH]c2ccc(Br)cc12,1,
O=[N+]([O-])c1cccc(-c2nc(-c3ccccn3)no2)c1,0,
COC(=O)c1cc(NC(=O)c2c(C)noc2C)ccc1N1CCOCC1,-1,
CC1=C(C(=O)N2CCCC(N3CCN(c4cccc(C(F)(F)F)c4)CC3)C2)OCCO1 (centres undefined),11*,HuH7 TTR inh=-6;TTR act confirm=0
CCCCCCC(=O)n1ccc2ccc(-c3ccc4ccn(Cc5ccc(OC)cc5)c4c3)cc21,-1,
COC(=O)C1=C(C)NC(=O)/C1=C\c1cc(C)n(-c2ccccc2F)c1C,1,
CCCOc1cccc(C2/C(=C(/O)c3ccc(OC)cc3)C(=O)C(=O)N2CCN(C)C)c1 (centres undefined),4,
Nc1nonc1C(=O)NCCNc1ccc([N+](=O)[O-])cc1,0,
O=C1CCCCC1Nc1ccc([N+](=O)[O-])cc1 (centres undefined),12*,
Cn1cccc1/C=N/NC(N)=S,1,
CC(C)n1nnnc1C1c2ccccc2OCC(=O)N1Cc1cccc(C(F)(F)F)c1 (centres undefined),-1,
O=C(O)c1cc([N+](=O)[O-])cc2ccccc12,15*,HuH7 TTR inh=-1;TTR act confirm=0
COc1ccccc1N1C(=O)[C@@H]2C(C(=O)CN3C(=O)c4ccccc4C3=O)=NN[C@@H]2C1=O,-1,
CCCCC(=O)Nc1ccc(Br)cn1,1,
COC(=O)[C@]12C[C@H](CC(=O)NCc3ccc(OC)c(OC)c3)C(=O)N(Cc3cccc4ccccc34)C1=C[C@H](C(C)C)O[C@@H]2C1CC1,-3,
O=C(OCc1ccccc1)[C@H](Cc1ccccc1)NC(=O)[C@@H]1CC=C[C@@H]2CCN(CCc3ccccc3)C(=O)[C@@H]21,1,
NC(=O)c1ccsc1NC(=O)CCS(=O)(=O)c1ccc(Cl)cc1,-2,
CCCC[C@H]1C2CC(OC(=O)Nc3ccc(C#N)cc3)C(C2)[C@H]2CCCCN21 (some centres undefined),4,
COCCN(C(=O)COc1ccccc1C#N)c1c(N)n(Cc2ccccc2)c(=O)[nH]c1=O,9,
SMILES,TTR transcr act,others
COC(=O)c1ccc(Cn2nc(C)cc2C)cc1,3,
CCOC(=O)C(Cc1ccccc1)CP(=O)(OC)[C@@H](C)NC(=O)OCc1ccccc1 (some centres undefined),0,
C=CCN(C(=O)c1oc2c(Cl)cc(C)cc2c1C)C1CCS(=O)(=O)C1 (centres undefined),-1,
Cc1nn(-c2ccccc2)c(C)c1C(=O)NCCc1ccccc1,-1,
O=C(Nc1ccc2ncccc2c1)c1ccccc1Cl,11*,HuH7 TTR inh=-7;TTR act confirm=-1
CCCCCCC[C@H](N)[C@H](O)C(=O)N(C)[C@@H](CCS(C)=O)C(=O)N[C@@H](Cc1ccc(O)cc1)C(=O)O (some centres undefined),-1,
COc1ccc2c(c1)NC(=O)[C@@]2(CCN1C(=O)c2ccccc2C1=O)c1[nH]c2ccccc2c1CCN1C(=O)c2ccccc2C1=O,-2,
C=CCSC1=Nc2cc(OC)c(OC)cc2C2=NC(=O)CN12,31*,HuH7 TTR inh=14;TTR act confirm=-1
O=C1OCC(O)=C1Cc1ccccc1,5,
Cc1cccc(CN2C[C@]34C=C[C@@H](C[C@@H]3S2(=O)=O)O4)c1,-1,
Cn1ccsc1=NC(=O)c1ccccc1F,0,
O=C(CN[C@@H](Cc1c[nH]c2ccccc12)C(=O)NCCc1c[nH]c2ccccc12)NC1CCCCC1,-1,
O=C(Nc1ccc(C(F)(F)F)cc1)OC1CC2CC1[C@H]1CCCCN1[C@H]2Cc1ccccc1 (some centres undefined),-1,
CCC[C@H]1[C@@H](OC(=O)NCCc2ccccc2)CC[C@@]23CCCN2C(=O)CCC[C@@H]13,-2,
COC(=O)[C@@H]1N=C(c2ccc(OC)cc2)O[C@]12C(=O)N(Cc1cn(-c3ccccc3)nn1)c1cccc(Cl)c12,0,
NC1=NS(=O)(=O)Nc2ccccc21,-1,
C[C@H]1[C@@H](OC(=O)Nc2ccc(C#N)cc2)CC[C@@]23CCCN2C(=O)CCC[C@@H]13,0,
N=c1c2c(ccn1CCCc1ccccc1)Oc1ccc3ccccc3c1C2c1ccccc1 (centres undefined),-2,
CN(C(=O)CSc1ncnc2c(-c3cccs3)nsc12)C1CCCCC1,1,
